Screening data as filed in PubChem.
M1 ag parental: counter-screen for M1 agonists: effect in parental CHO-K1 cells | Fluo-8 calcium fluorescence; scaled to maximal ATP response, vehicle zero | activation, % at 3 µM | hit rate 0.48% among 360,000 | AID 602248; in the data active means activation above about 15%;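 further: untransfected CHO-K1 host cells lacking M1 receptor as counterscreen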
M1 PAM parental: counter-screen for M1 PAMs: effect in parental CHO-K1 cells. activation, % at 3 µM. ATP EC20, Fluo-8 calcium fluorescence; 0% at ATP EC20, 100% at ATP max. AID 602247. hit rate 0.02% among 360,000;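 active means activation above the run cutoff, the mean activation of all test compounds plus 3 SD, cut at about 40% in these data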;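 further: peak over basal fluorescence ratio in a 140 s read after ATP addition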
CHO-K1 Ca antag: nonselective inhibitor or artifact in parental CHO-K1 cells; ATP-induced calcium, Fluo-8 fluorescence; inhibition, % at 3 µM; hit rate 0.6% among 360,000; AID 602250;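 active means inhibition above a per-plate cutoff, the plate's mean sample inhibition plus 3 SD, cut at about 24% in these data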
CHRM1 PAM: human CHRM1 positive allosteric modulation; P11229; CHO-K1 hM1, Fluo-8 calcium fluorescence, ACh EC20; 0% = ACh EC20, 100% = maximal ACh; activation, % at 3 µM; hit rate 0.088% among 360,000; AID 588819; in the data active means activation above about 19%, passing the limit was not always enough
Target sequence (P11229 whole entry, looked up): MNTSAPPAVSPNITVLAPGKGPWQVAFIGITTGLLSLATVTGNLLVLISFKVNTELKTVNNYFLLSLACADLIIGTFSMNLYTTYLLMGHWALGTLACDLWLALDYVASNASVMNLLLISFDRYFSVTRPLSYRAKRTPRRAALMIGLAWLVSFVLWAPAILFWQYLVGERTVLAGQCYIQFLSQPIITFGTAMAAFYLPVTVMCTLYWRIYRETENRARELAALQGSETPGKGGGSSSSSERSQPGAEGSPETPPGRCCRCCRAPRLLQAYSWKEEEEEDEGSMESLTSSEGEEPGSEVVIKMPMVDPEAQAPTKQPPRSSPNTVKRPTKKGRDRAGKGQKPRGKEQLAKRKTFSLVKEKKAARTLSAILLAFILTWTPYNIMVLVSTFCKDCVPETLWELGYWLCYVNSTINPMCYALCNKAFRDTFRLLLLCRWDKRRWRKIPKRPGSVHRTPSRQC
CHRM1 antagonist: human CHRM1 antagonism; AID 588852; hit rate 1.3% among 360,000; P11229; inhibition, % at 3 µM; CHO-K1 hM1, Fluo-8 calcium fluorescence, ACh EC80 antagonist;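 active means percent inhibition above its own plate's cutoff, namely the mean of that plate's compound wells plus 3 SD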;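 further: peak over basal fluorescence ratio during 140 s after agonist addition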
CHRM1 agonist: agonists of human M1 muscarinic receptor | CHO-K1 hM1, Fluo-8 calcium fluorescence, agonist mode; 0% DMSO, 100% acetylcholine EC100 | P11229 | hit rate 0.33% among 360,000 | activation, % at 3 µM;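 active means activation above the run's mean compound activation plus 3 SD, cut at about 16% in these data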;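 further: peak over basal fluorescence ratio within a 140 s kinetic read after compound addition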
Of the large screens only hits and unclear results are named; the others gave an inactive call; ! = not active in a repeat. Shown are actives, neighbours in structure and some others; about 2.3% of the full set was active somewhere.

COc1ccc(OCCn2cc(/C(N)=N/O)c3ccccc32)cc1	none
Cc1ccccc1Cn1c(C)nc2ccccc21	CHO-K1 Ca antag 28.6, CHRM1 antagonist 39.1
Nc1nnc(CC(=O)N/N=C/c2ccc(-c3ccc(Cl)cc3Cl)o2)s1	none
CC(NC1CCN(Cc2ccccc2)CC1)c1ccc(F)cc1 (centres undefined)	CHRM1 antagonist 34
CCCN1CCC(NC(=S)Nc2cccc(Cl)c2Cl)CC1	CHRM1 agonist 26
CCCCCCCCCCOC(=O)Cn1c(COc2ccccc2)[n+](C)c2ccccc21	CHRM1 antagonist 70
CC1CCCCN1CC(=O)NC(c1ccccc1)c1ccccc1 (centres undefined)	CHRM1 antagonist 60
Cc1ccc(S(=O)(=O)N2[C@@H](c3ccccc3F)C(C(=O)O)=CC[C@H]2c2ccc(Cl)c(Cl)c2)cc1	none
Clc1ccccn1	none
CCCCC(=O)NC(=S)NNC(=O)c1ccc(Cl)cc1Cl	M1 ag parental 26.2, CHRM1 agonist 24.9
O=C(c1cc(N2C(=O)C3C4CCC(C4)C3C2=O)ccc1Cl)N1CCN(c2ccccc2)CC1 (centres undefined)	M1 ag parental 23
O=C(OCC(=O)N1CCCCCC1)c1cc(S(=O)(=O)N2CCOCC2)ccc1F	none
CCOC(=O)Cn1c(=O)oc2cc(S(=O)(=O)NC3CCCCC3)ccc21	CHRM1 antagonist 32
O=C(CSc1nnc(Cn2nnc3ccccc32)o1)N(Cc1ccc(F)cc1)c1ccccc1	CHO-K1 Ca antag 25
CC(=O)NC(C)(c1ccccc1)c1nc(/C=C/c2ccccc2)cs1 (centres undefined)	none
Cc1ccc(OCC(=O)Nc2ccc3c(c2)OCO3)c([N+](=O)[O-])n1	none
C=CS(=O)(=O)c1ccc(Oc2ccc(S(=O)(=O)C=C)cc2)cc1	M1 ag parental 15
CC(O)c1c(-c2ccccc2)nn(C)c1Cl (centres undefined)	CHO-K1 Ca antag 28
CN1CCN(C2=C(Cl)C(=O)N(Cc3ccccc3)C2=O)CC1	CHRM1 antagonist 27.0
CCCCN(CCCC)c1cn[nH]c(=O)c1Cl	CHRM1 antagonist 27
O=S(=O)(Nc1ccc(N2CCOCC2)cc1)c1c(F)cc(F)cc1Br	none
CN(C)S(=O)(=O)c1ccc(C(=O)OCC2COC(C)(C)O2)cc1 (centres undefined)	none
COc1ccc(CNC(=O)CN(C(=O)CCC(=O)Nc2nccs2)c2ccccc2C)cc1	none
COc1ccc2nc(C)cc(Sc3nc4ccccc4s3)c2c1	M1 ag parental 29
COc1ccc(-c2nc(N3CCCCCC3)sc2C(=O)c2ccccc2)cc1	CHO-K1 Ca antag 52
CC1(C)c2ssc(=S)c2-c2ccccc2N1C(=O)CSC1=NCCS1	none
O=C(CNC(=O)c1ccc(S(=O)(=O)N2CCCC2)cc1)N/N=C/c1c(Cl)cccc1Cl	M1 ag parental 20
CCc1nn2c(=O)cc(CSCC(=O)Nc3ccccc3Cl)nc2s1	none
O=C(c1ccncc1)N1CCN(CCc2ccccc2)CC1	none
CC(C)C(=O)N1CCN(c2ccccc2NC(=O)c2cccc3ccccc23)CC1	none
Cn1c(=O)n(CCc2ccccc2)c(=O)c2c1nc1n2CCN1Cc1ccco1	CHRM1 antagonist 31.9
CN(C)C(CNC(=O)c1coc2ccccc2c1=O)c1ccccc1 (centres undefined)	none
CC1(C(=O)Nc2ccc3ccccc3c2)CCC(=O)N1CCOc1ccccc1 (centres undefined)	none
COc1cccc(OCc2cc(C(=O)N3CCC(c4ccncc4)CC3)no2)c1	none
COc1cccc2c(=O)n(CC(=O)Nc3ccccc3)ccc12	none
CC(C)c1cccc(C(C)C)c1OCCCCN1CCCC1	CHRM1 antagonist 33
CSc1n[nH]c(=O)n1C1CCCCC1	M1 ag parental 17.7
O=C(c1ccco1)N1CCN(C/C=C/c2ccccc2)CC1	none
CC(C)Nc1ccc(Nc2ccnc3cc4ccccc4cc23)cc1	none
CCOC(=O)CN1C(=O)Nc2ccc(Br)cc2C1c1ccccc1 (centres undefined)	CHRM1 antagonist 50
CC(=O)c1ccccc1Oc1cc(NN2CCCCC2)c([N+](=O)[O-])cc1[N+](=O)[O-]	CHRM1 antagonist 36
CCN1CCN(S(=O)(=O)c2ccc(Cl)c(C(=O)N(C)Cc3ccccc3)c2)CC1	CHO-K1 Ca antag 23.7
OCCN1CCN(c2ncnc3c2ncn3[C@H]2CN(Cc3ccccc3)C[C@@H](CO)O2)CC1	none
C=CCOn1c(=O)c(-c2ccc(Cl)cc2)[n+]([O-])c2ccccc21	none
CN(C)/C=C/C1=CC(=O)CC(C)(C)C1	CHO-K1 Ca antag 24
COc1ccccc1CCc1nnc(CCC(=O)N(C)Cc2cccc3cnccc23)o1	CHO-K1 Ca antag 25
CSc1ccc(CN2CCC(Oc3cccc(C(=O)N4CCCC4)c3)CC2)cc1	CHRM1 antagonist 75
Cc1cccc(N2C(=O)c3cccc4cccc(c34)C2=O)c1	none
COc1ccccc1N(C(=O)c1ccco1)C(C(=O)NC1CCCC1)c1ccncc1 (centres undefined)	none
CN1CCN(Cc2nnc(-c3ccccc3)o2)CC1	none
C#CCNC(=O)c1cc2c(Br)ccc(Br)c2nc1N	none (no result: CHRM1 PAM, CHRM1 antagonist, CHRM1 agonist)
CC(C)C(O)(C#CCN1CCCCC1)c1ccccc1 (centres undefined)	CHRM1 antagonist 98.6
O=C(NCCCN1CCOCC1)C(C(=O)NCCCN1CCOCC1)c1ncc(C(F)(F)F)cc1Cl	none
Cc1ccc(-n2c(C)nc3c(cnn3-c3ccc(C)c(C)c3)c2=O)cc1C	none
O=C(O)c1ccc(N/N=C/C=C/c2ccc([N+](=O)[O-])o2)cc1	CHRM1 antagonist 36, CHRM1 agonist 27
COc1ccc(C2=NOC(Cn3nc(C(=O)NCc4ccc(C)cc4)cc3-c3ccccc3)C2)cc1 (centres undefined)	none
COc1ccccc1CCNC(=O)c1cc(-c2ccccn2)nc2ccccc12	CHRM1 antagonist 32.0
Cc1ccc(S(=O)(=O)N(C)C[C@@H]2OCCCC[C@H](C)Oc3ccc(NC(=O)Nc4ccc(F)cc4)cc3C(=O)N([C@H](C)CO)C[C@H]2C)cc1	CHO-K1 Ca antag 26
O=C(CCc1nc(-c2ccccc2F)no1)Nc1ccc(Oc2ccccc2)cc1	CHO-K1 Ca antag 24.4
CCCCOC(=O)Cn1c(=O)n(CC(=O)OCCCC)c2ccccc21	none
COc1ccc(NC(=O)COc2coc(CN3CCc4ccccc4C3)cc2=O)cc1	none
O=C(Cn1nc(C(=O)O)c2ccccc2c1=O)Nc1cccc(S(=O)(=O)N2CCOCC2)c1	none
CCn1c2ccccc2c2nc3cc(C(=O)O)ccc3nc21	CHO-K1 Ca antag 24
CC(C)Oc1ccc(C(=O)Nc2cccc(S(=O)(=O)N3CCCC3)c2)cc1	CHRM1 antagonist 47.5
Cc1ccc(NC(=O)c2cc(S(=O)(=O)N(C)C)ccc2N2CCCC2)cc1S(=O)(=O)N(C)C	CHRM1 antagonist 32
Cc1noc(C)c1NC(=O)N(C)C[C@H]1OCCCC[C@@H](C)Oc2ccc(NC(=O)c3ccccc3)cc2C(=O)N([C@H](C)CO)C[C@@H]1C	CHRM1 agonist 17
O=C(Nc1ccc(-c2noc(CCc3ccccc3)n2)cc1)c1cccnc1	CHRM1 antagonist 26
Cc1ccc(OCCCNC2CCCC2)cc1	none
